The list is not random: actives were taken first. Their share in the collection is about 2.2%.
Abeta rescue – qHTS for compounds that reverse cellular toxicity of Amyloid beta (A-beta) peptide in yeast: Primary Screen; Potency, µM (doses to about 46.1 µM), usual class: activators; yeast expressing A-beta42, growth rescue, OD600, 48 h; response scale: 0% DMSO, 100% iron-clioquinol control; AID 1347071, 2019; 410,000 tested, 0.063% active; note: nearly all actives have a fitted effect of over 55% in size
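Yeast A-beta toxicity model in growth medium with pinned compounds, 48 h at 30 C; growth read as absorbance at 600 nm. Normalized to FeCl3/clioquinol equimolar mix (positive) and DMSO (negative).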
TDP43 rescue – qHTS of TDP-43 Inhibitors. 410,000 tested, 1.8% active. AID 652104, 2013. Potency, µM (doses to about 46.1 µM), for inactives: top-dose growth rescue (activation), most hits filed as activators. TDP-43 expressing yeast growth rescue, BacTiter-Glo, 24 h; note: % of control where 0% means no effect; nearly all actives have a fitted effect of over 50% in size
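Luminescence from BacTiter-Glo reports growth of TDP-43-expressing yeast after 24 hr at 30 deg C with compound. Cells were raffinose-pregrown to mid-log, then seeded in galactose medium at OD600=0.02.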
aSyn rescue – qHTS of alpha-syn Inhibitors; Yeast expressing alpha-synuclein, growth rescue, BacTiter-Glo, 24 h; Potency, µM (top dose mostly 46.1 µM), for inactives: at the top dose growth rescue (activation), usual class: activators; 370,000 tested, 0.14% active; note: % of control where 0% means no effect; nearly all actives have a fitted effect of over 65% in size
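Rescue of yeast growth: cells expressing toxic alpha-synuclein, induced in galactose at OD600 0.02, incubated with compound 24 h at 30 C. ATP luminescence quantified growth; inhibitors of toxicity appear as activators.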
FUS yeast rescue – qHTS for Suppressors of FUS Proteinopathy: Primary screen using FUS-linked yeast assay | S. cerevisiae FUS-expressing, growth rescue, OD600, 24 h | Potency, µM (titrated, usually from 76.6 µM), usual class: activators | 390,000 tested, 0.24% active;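 note: plate controls were DMSO vehicle for no effect and reference control for full effect; nearly all actives have a fitted effect of over 55% in size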
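FUS-expressing yeast, raffinose-pregrown, induced in 2% galactose minimal medium at OD 0.005; compounds in a dilution series, 24hr at 30C. Growth restoration read as absorbance at 600 nm. CP55940 positive control, DMSO negative.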
Mito fusion yeast – qHTS Assay for Small Molecule Inhibitors of Mitochondrial Division or Activators of Mitochondrial Fusion; S. cerevisiae fusion-defective mutant growth rescue, CellTiterGlo 48 h; Potency, µM (highest dose often 46.1 µM), for inactives: at the top dose growth rescue (activation), usual class: activators; 320,000 tested, 0.23% active; AID 485298, 2010; note: % of control where 0% means no effect; nearly all actives have a fitted effect of over 45% in size
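Temperature-sensitive fusion-defective S. cerevisiae (e.g. fzo1-1, mgm1-5) were grown with compound in YPEG medium (3% ethanol, 3% glycerol) for 48 hours at 37C. Growth rescue was measured as viability by CellTiterGlo luminescence after 10 minutes at ambient.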
* = called active by the depositor; i = inactive; ? = inconclusive; . = no result given; ! = a repeat was not active; [ ] = another dose, or the depositor's remark. Calls come from the whole dose curve; as a rule, active = well fitted curve in the direction sought with a large enough effect; inconclusive = small, poorly fitted or top-dose-only effect, or another doubt; inactive = no such curve, though single readings can be large; an effect the other way counts as inactive or inconclusive. Potency is the fitted concentration of half-maximal effect.

SMILES | Abeta rescue | TDP43 rescue | aSyn rescue | FUS yeast rescue | Mito fusion yeast
CCNc1ccc(Br)cc(C(=O)/C=C/c2ccc(Cl)cc2)c1=O | i | -13% | 9% | i | 13µM*
O=C(/C=C/c1ccc2c(c1)OCO2)c1ccc(O)cc1O | i | 8.9µM* | -28% | i | .
CCCCCCCNC(=O)C1(CC2CC(c3ccc(Cl)cc3)=NO2)CCNCC1 (stereo not given) | i | ? | -33% | i | -21%
N#Cc1c(N2CCSCC2)nsc1-c1ccccc1Cl | i | 10µM* | -14% | i | -20%
O=C(Cn1c2ncccc2c(=O)n1-c1ccccc1)NCc1ccccc1 | i | 13µM* | . | i | .
CC(C)CCOc1ccc(Oc2nc(N(C)C)nc(N(C)C)n2)nn1 | i | 15% | . | i | .
CC(C)C(=O)Nc1sc2c(c1C#N)CCCCC2 | i | 13µM* | 8% | i | 10%
NS(=O)(=O)c1cccc(C(=O)NC2CCSc3ccccc32)c1 (stereo not given) | i | -12% | 0% | i | 12%
COc1ccc(C(C)=O)cc1COC(=O)c1ccc(C)c(S(=O)(=O)N2CCOCC2)c1 | i | 20% | 7% | . | 6%
Cc1ccc(-c2n[nH]c3c2C(c2ccc(C(C)(C)C)cc2)NC3=O)cc1 (stereo not given) | i | 1% | . | i | .
NS(=O)(=O)c1ccc(CNC(=O)c2ccccc2SCC(=O)N2CCCC2)cc1 | i | -17% | 10% | i | -1%
O=C(C1CCCC1)N1CCC(CO)(Cc2ccccc2Cl)CC1 | ? | 20µM* | 14% | i | 6%
Cc1ccc(CSc2ccc3nnc(-c4cccnc4)n3n2)cc1 | i | 7% | -1% | i | 15%
Cc1ccc2ccc(C(Nc3ccccc3)c3ccc(Cl)cc3)c(O)c2n1 (stereo not given) | 16µM* | 5.6µM* | ? | i | .
Cc1c(C(=O)NCc2ccccc2Cl)sc2nc3n(c(=O)c12)CCC3 | i | 18µM* | . | i | .
COc1cccc(-c2nc(S(=O)(=O)c3ccccc3)c(N3CCCCC3)o2)c1 | i | 4% | . | i | .
CN(CC(=O)Nc1cccc(F)c1)C(=O)CCc1nc2sc3c(c2c(=O)[nH]1)CCCC3 | i | -8% | -1% | i | -2%
Cc1ccc2c(c1)-c1c(cnn1CC(=O)N1CCN(c3cc(C)ccc3C)CC1)CO2 | i | 35µM* | . | i | .
O=C(/C=C/c1cn(-c2ccccc2)nc1-c1cccc(Cl)c1)N1CCN(c2ccccn2)CC1 | i | 14µM* | -10% | ? | -1%
C=CCOn1c(C)c(C(C)=O)c2c3no[n+]([O-])c3ccc21 | i | 7.1µM* | 5% | i | 2%
CC1=C(C(=O)N2CCCCC2)C2(CCC(C)CC2)OC1=O (stereo not given) | i | 0% | -1% | i | 11%
Cc1cnc(C(=O)OCC(=O)N2CC(C)CC(C)C2)cn1 (stereo not given) | i | 2% | -1%[1.84 µM] | i | .
COc1ccccc1N1CCN(C(=O)c2cc(=O)c3c(C)cc(C)cc3o2)CC1 | i | 25µM* | -3% | i | ?
CCCCCCSc1cc(-c2nc3cc(C)ccn3c2NCCCC)ccc1OC | i | -91% | -57% | 28µM*! | -8%
CC1(C)Cc2c(sc3nnn(CC(=O)Nc4ccccc4)c(=O)c23)CO1 | i | 15% | 14% | i | -4%
SMILES | Abeta rescue | TDP43 rescue | aSyn rescue | FUS yeast rescue | Mito fusion yeast
O=C(c1ccc(Cl)cc1)N1CCN(c2ccc([N+](=O)[O-])c3ncccc23)CC1 | . | . | 12% | . | 23µM*
COC(=O)c1cccc(NC(=S)Nc2cccc(Cl)c2Cl)c1 | i | 18µM* | 4% | i | -1%
C/C(=N\Nc1ccc(S(N)(=O)=O)cc1[N+](=O)[O-])c1cccnc1 | i | 25% | 5% | i | -6%
Cc1cc(=O)[nH]c(SCC(=O)NCc2ccc3c(c2)OCO3)n1 | i | -21% | -7% | i | -5%
COc1ccc(-c2csc(Nc3ccc(C)cn3)n2)cc1 | i | 13µM* | -32% | i | 4%
COc1cc(C(=O)NNC(=O)COc2cccc(F)c2)ccc1OCC(=O)N1CCOCC1 | i | -6% | 2%[1.84 µM] | i | -1%
CN(C)c1ccc(C(=O)C(=O)N2CCN(c3ccccc3)CC2)cc1 | i | 0% | 2% | i | .
Cc1cc(I)ccc1Nc1nc(NCCN2CCOCC2)nc(N2CCOCC2)n1 | . | . | 16% | . | .
COc1cc(C(=O)Nc2ccc(C(C)=O)cc2)c(Br)c(OC)c1OC | i | 5% | -10% | . | 1%
O=S(=O)(NC(=S)NC1CCCCC1)c1ccc(Br)cc1 | i | 20µM* | 11% | i | 10%
Cc1cc(C)c(C)c(S(=O)(=O)N2CCN(C(=S)NCC3CCCO3)CC2)c1C (stereo not given) | ? | 22µM* | 22% | ? | -28%
CC1CCCC(C)N1CCOc1cc(N)ccc1C#N (stereo not given) | i | -14% | -12% | i | .
CCOc1ccc(S(=O)(=O)NCC(c2cccs2)S(=O)(=O)c2ccc(C)cc2)cc1 (stereo not given) | i | 2.8µM* | . | i | .
c1ccc(Sc2ncnc3c2oc2ccccc23)cc1 | i | 13µM* | -1% | i | 0%
Cc1c(CCC(=O)O)c(=O)oc2c(C)c3occ(-c4ccc(Cl)cc4)c3cc12 | i | 10% | 8% | i | 20%
CCOC(=O)c1ccc(NC(=O)CS(=O)(=O)Cc2nc(-c3ccc(C)cc3)oc2C)cc1 | i | 17% | . | i | .
CCOc1ccccc1N=C1SCC(C)N1C(=O)C1CCN(c2ncnc3sc(C)c(C)c23)CC1 (stereo not given) | i | 20µM* | 6% | i | .
O=C(NCCCc1ccccc1)c1ccc(-n2cncn2)c([N+](=O)[O-])c1 | i | -6% | 6% | i | 0%
CCN(CC)c1ccc(NS(=O)(=O)c2cc(-c3onc(C)c3C)ccc2OC)c(C)c1 | i | -3% | . | i | .
COc1cccc2cc(-c3nc4ccccc4o3)c(=O)oc12 | i | 3.2µM* | 3.2µM* | i | 0%
Cc1cc(Cl)ccc1C(O)c1ncc(-c2cccc(C(F)(F)F)c2)[nH]1 (stereo not given) | i | 17% | 3% | i | .
O=C(Nc1ccc(Cl)cn1)C1CCCN(c2ncnc3c2nc2n3CCCCC2)C1 (stereo not given) | i | ? | 1% | i | ?
O=C(COc1ccc(Cl)cc1Cl)NNC(=S)NC(=O)c1ccco1 | ? | 18µM* | 10µM* | i | -13%
Cc1ccc(C)c(NC(=O)CSc2nc3nccnc3c(=O)n2CCc2c[nH]c3ccccc23)c1 | i | 0% | . | ? | .
COc1ccc(/C=C/c2ccc3cccc(O)c3n2)c(OC)c1OC | i | ? | ? | i | 8%
CCN1CCN(S(=O)(=O)c2ccc(Cl)c(C(=O)N(C)Cc3ccco3)c2)CC1 | i | 27% | 0% | i | 3%

Compound activity as filed in PubChem.
